Source: PubChem BioAssay
Most compounds without a hit are left out; they make up all but 7.4% or so of the library.
FLuc counter – qHTS profiling assay for firefly luciferase inhibitor/activator using purifed enzyme and Km concentrations of substrates (counterscreen for miR-21 project); Luciferin 4-monooxygenase (Photinus pyralis), P08659; purified FLuc, Km substrates, luminescence inhibition; Potency, µM (titrated, usually from 57.5 µM), inactives show top-dose activity change, negative = inhibition, usual class: inhibitors; actives 6.9% (n = 360,000);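 note: plate controls were vehicle for no effect and reference inhibitor for full effect; nearly all actives have a fitted effect of over 55% in size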
Target sequence (P08659 whole entry, looked up): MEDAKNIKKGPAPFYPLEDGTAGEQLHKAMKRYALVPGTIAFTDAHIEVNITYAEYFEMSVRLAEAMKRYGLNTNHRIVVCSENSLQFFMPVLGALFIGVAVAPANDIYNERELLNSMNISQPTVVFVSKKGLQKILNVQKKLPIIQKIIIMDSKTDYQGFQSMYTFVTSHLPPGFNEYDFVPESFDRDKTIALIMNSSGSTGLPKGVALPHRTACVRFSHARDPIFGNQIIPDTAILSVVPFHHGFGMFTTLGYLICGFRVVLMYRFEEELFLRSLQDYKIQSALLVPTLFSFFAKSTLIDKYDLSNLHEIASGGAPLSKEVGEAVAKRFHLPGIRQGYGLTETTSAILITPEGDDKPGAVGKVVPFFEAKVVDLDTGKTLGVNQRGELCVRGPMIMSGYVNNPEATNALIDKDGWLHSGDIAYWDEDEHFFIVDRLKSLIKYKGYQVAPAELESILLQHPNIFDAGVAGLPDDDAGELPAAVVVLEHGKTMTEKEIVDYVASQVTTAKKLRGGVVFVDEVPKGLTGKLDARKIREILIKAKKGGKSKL
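Purified P. pyralis luciferase, 10 nM final, with Km-level 10 uM D-luciferin and 10 uM ATP in 50 mM Tris acetate pH 7.5, 10 mM Mg acetate, 0.01% Tween-20, 0.05% BSA; 6-point qHTS titration about 60 µM downward; luminescence read.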
SMN2 splice up – qHTS Assay for Enhancers of SMN2 Splice Variant Expression; HEK293 SMN2-luciferase splicing reporter, luminescence, 30-36 h; Potency, µM (titrated, usually from 46.1 µM), for inactives: at the highest dose activity change, positive = activation, usual class: activators; actives 2.8% (n = 210,000); note: % of control where 0% means no effect; nearly all actives have a fitted effect of over 55% in size
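HEK293 cells carry an SMN2 […]–luciferase reporter in which exon 7 inclusion puts luciferase in frame. Cells were plated 10-12 h before compound addition, then incubated 30-36 h at 37C. ONE-Glo luminescence was read; sodium butyrate at 4.5 mM final served as control.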
ELG1 genotox – qHTS screen for small molecules that induce genotoxicity in human embryonic kidney (HEK293T) cells expressing luciferase-tagged ELG1; HEK293T ELG1-luciferase reporter, luminescence, 16 h; actives 1.3% (n = 330,000); Potency, µM (doses to about 46 µM), for inactives: top-dose activity change, positive = activation, actives largely listed as activators; AID 504466, 2011; note: % of control where 0% means no effect; nearly all actives have a fitted effect of over 60% in size
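Cells (2,000/well) expressing the ELG1-luciferase fusion are dosed by pin tool and kept 16 hr at 37 °C, 5% CO2. Signal comes from ONE-Glo luciferase reagent after 30 min at room temperature.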
NPC1 prom act – qHTS Assay for NPC1 Promoter Activators. Potency, µM (top dose mostly 9.22 µM), for inactives: at the highest dose activation, usual class: activators. Huh7 NPC1 promoter luciferase reporter, 24 h. AID 485313, 2010. actives 2.4% (n = 320,000); note: % of control where 0% means no effect; nearly all actives have a fitted effect of over 60% in size
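Quantitative HTS used a cell-based reporter: Huh7 cells stably bearing the NPC1 promoter upstream of luciferase were treated with compounds for 24 h, and promoter activation was read as luminescence.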
Rab9 promoter act – qHTS Assay for Rab9 Promoter Activators | Huh7 Rab9 promoter-luciferase reporter, luminescence, 24 h | Potency, µM (series often up to 9.22 µM), for the others: at the top dose activation, negative = inhibition, hits mostly activators | actives 2.8% (n = 320,000) | AID 485297, 2010; note: % of control where 0% means no effect; nearly all actives have a fitted effect of over 60% in size
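Promoter activation is measured as luciferase luminescence in Huh7 cells stably transfected with a Rab9 promoter–luciferase construct, following 24 h compound exposure at 37 °C and 10 min reagent incubation at ambient temperature.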
* = called active by the depositor; [ ] = another dose, or the depositor's remark. Calls come from the whole dose curve; as a rule, active = well fitted curve in the direction sought with a large enough effect; inconclusive = small, poorly fitted or top-dose-only effect, or another doubt; inactive = no such curve, though single readings can be large; an effect the other way counts as inactive or inconclusive. Potency is the fitted concentration of half-maximal effect.

`c1ccc(-c2nnsc2Sc2ccccn2)cc1` gave FLuc counter 17µM*, SMN2 splice up -11%, ELG1 genotox 4%, NPC1 prom act 15% and Rab9 promoter act 23%.
`CC1CCN(C(=O)COC(=O)c2c[nH]c3ccccc23)CC1` gave FLuc counter inconclusive, ELG1 genotox 18%, NPC1 prom act inconclusive and Rab9 promoter act inconclusive.
`CCn1c(=O)c2c3c(sc2n2c(=S)[nH]nc12)CCC3` gave FLuc counter 2%, SMN2 splice up 3%, ELG1 genotox -2%, NPC1 prom act -2% and Rab9 promoter act -2%.
Cc1cc(/C=N\NC(=O)c2cccs2)c(C)n1-c1ccc2ncccc2c1 was read as FLuc counter 1.3µM*, SMN2 splice up inconclusive, ELG1 genotox inconclusive, NPC1 prom act 2.8µM* and Rab9 promoter act 1.8µM*.
Cc1ccsc1/C=N/Nc1ncnc2nc[nH]c12 was read as FLuc counter 19µM*, SMN2 splice up 11µM*, ELG1 genotox 15µM*, NPC1 prom act 2.5µM* and Rab9 promoter act 3.5µM*.
`CC(=O)COc1ccc2cc(-c3ccccc3)c(=O)oc2c1` gave FLuc counter inconclusive, ELG1 genotox inconclusive, NPC1 prom act 1.1µM* and Rab9 promoter act 1µM*.
Screening CCN(CC)S(=O)(=O)c1ccc(NC(=O)CO/N=C(\N)c2ccccc2)cc1 returned FLuc counter -8%, ELG1 genotox 1%, NPC1 prom act 0% and Rab9 promoter act 3%.
O=C1C2C3C=CC(C3)C2C(=O)N1c1ccc2c(c1)OCO2 (stereo not drawn) was read as FLuc counter -23%, ELG1 genotox -2%, NPC1 prom act 6% and Rab9 promoter act -2%.
CC(C)n1cnc2cc(NCc3nc4ccccc4n3C)ccc21 was read as FLuc counter 4.8µM*, SMN2 splice up 2.8µM*, ELG1 genotox 15µM*, NPC1 prom act 1.3µM* and Rab9 promoter act 1.1µM*.
For C(=N\Nc1nc(-c2ccccc2)cs1)/c1cccnc1 the results were FLuc counter 21µM*, SMN2 splice up 22µM*, ELG1 genotox 5.2µM*, NPC1 prom act 3.2µM* and Rab9 promoter act 2.2µM*.
Cc1ccc(Cn2ncc(Cl)c(Cl)c2=O)cc1 was read as FLuc counter 0%, SMN2 splice up inconclusive, ELG1 genotox -16%, NPC1 prom act -14% and Rab9 promoter act -7%.
O=C(Cc1ccccc1)Nc1cc(-c2nc3cc(Cl)ccc3o2)ccc1Cl was read as FLuc counter 3% and SMN2 splice up inconclusive.
For Cc1csc(NC(=O)c2ccccc2C(=O)O)n1 the results were FLuc counter 0%, SMN2 splice up -3%, ELG1 genotox -3%, NPC1 prom act -5% and Rab9 promoter act -4%.
`Cc1noc(C(=O)Nc2ccc3c(c2)OCO3)c1Cl` gave FLuc counter 19µM*, SMN2 splice up inconclusive, ELG1 genotox inconclusive, NPC1 prom act inconclusive and Rab9 promoter act 4µM*.
For Cn1cnc(S(=O)(=O)Nc2ccc(OC(F)(F)F)cc2)c1 the results were FLuc counter -1%, SMN2 splice up -36%, ELG1 genotox -1%, NPC1 prom act -2% and Rab9 promoter act -6%.
`O=C(/C=C/c1ccccc1Cl)Nc1ccncc1` gave FLuc counter 4.3µM*, SMN2 splice up 17%, ELG1 genotox 11%, NPC1 prom act inconclusive and Rab9 promoter act 2.8µM*.
For Cc1ccc(NC(=O)/C=C/c2cccc([N+](=O)[O-])c2)nc1 the results were FLuc counter -1%, SMN2 splice up 11%, ELG1 genotox 16%, NPC1 prom act 1% and Rab9 promoter act 19%.
COc1ccccc1NC(=O)c1ccc(NC(=O)COC(=O)CCC2CCCC2)cc1 was read as FLuc counter -1%, SMN2 splice up 12%, ELG1 genotox 2%, NPC1 prom act -2% and Rab9 promoter act -9%.
Cc1ccc(C(=O)NCC(=O)OCC(=O)c2cc(C)n(Cc3ccco3)c2C)cc1 was read as FLuc counter 24µM*, ELG1 genotox 6%, NPC1 prom act -1% and Rab9 promoter act -3%.
Screening Cc1ccc2nc(/C(C#N)=C/c3ccc(-c4ccccc4C(=O)O)o3)[nH]c2c1 returned FLuc counter 4.3µM*, ELG1 genotox 0%, NPC1 prom act -3% and Rab9 promoter act 0%.
Screening Cc1ccc2nc(NC(=O)[C@H](C)N3C(=O)C4CC=CCC4C3=O)sc2c1 (stereo partly drawn) returned FLuc counter 17µM*, SMN2 splice up 21%, ELG1 genotox 5%, NPC1 prom act -14% and Rab9 promoter act -21%.
Cc1ccc(-c2cc(C(=O)NCc3ccco3)c3ccccc3n2)o1 was read as FLuc counter 12µM*, SMN2 splice up -7%, ELG1 genotox -9%, NPC1 prom act -6% and Rab9 promoter act 14%.
Screening C(=N\c1nc2ccccc2n1Cc1ccccc1)/c1cccs1 returned FLuc counter 13µM*, SMN2 splice up -14%, ELG1 genotox -11%, NPC1 prom act 1% and Rab9 promoter act 4%.
Screening O=C(NNC(=O)C1C2CCC(C2)C1C(=O)O)c1ccc(Br)o1 (stereo not drawn) returned FLuc counter -6%, SMN2 splice up 4%, ELG1 genotox 0%, NPC1 prom act -2% and Rab9 promoter act -4%.
Screening C/C(=N\NC(=O)c1cccc(S(=O)(=O)N2CCOCC2)c1)c1ccc(O)cc1 returned FLuc counter -1%, ELG1 genotox 4%, NPC1 prom act 0% and Rab9 promoter act 1%.
For Cc1nc2ccccn2c1C(=O)Nc1ccc2c(c1)OCCO2 the results were FLuc counter 12µM*, SMN2 splice up 7.1µM*, ELG1 genotox inconclusive, NPC1 prom act inconclusive and Rab9 promoter act inconclusive.
Screening Cc1cccnc1NC(=S)Nc1ccc(Br)cc1Cl returned FLuc counter 4.8µM*, SMN2 splice up 25µM*, ELG1 genotox inconclusive, NPC1 prom act 3.2µM* and Rab9 promoter act 3.2µM*.
For CN(C)c1ccccc1CN1CCCN(Cc2ccccc2N(C)C)C1c1ccncc1 the results were SMN2 splice up -20%[9.22 µM].
Cc1ccc(CNC(=O)C2(S(=O)(=O)c3ccc(C)cc3)CC2)cc1 was read as FLuc counter 5%, ELG1 genotox -7%, NPC1 prom act -3% and Rab9 promoter act 5%.
`COc1ccc(Nc2oc(-c3ccc(OC)cc3)nc2C#N)cc1` gave FLuc counter 2.4µM*, ELG1 genotox inconclusive, NPC1 prom act inconclusive and Rab9 promoter act 3.5µM*.
`O=C1N/C(=N/S(=O)(=O)Cc2ccccc2)S/C1=C/c1ccc2c(c1)OCO2` gave FLuc counter 27µM*, ELG1 genotox -2%, NPC1 prom act -2% and Rab9 promoter act -5%.
Screening CCOc1ccc(NS(=O)(=O)c2ccc3[nH]c4c(c3c2)CCCCC4)cc1 returned FLuc counter -3%.
CCOc1nc(-c2ccccc2Cl)ccc1C#N was read as FLuc counter 2%, SMN2 splice up 4%, ELG1 genotox -2%, NPC1 prom act -3% and Rab9 promoter act -6%.
